The OligoGym collection

Target: HPD
Test: pooled miR-30 sensor sort-seq; sequence = guide strand
Details: shRNA
Further: reference of the scale not given here.

Sequence	sensor-assay potency score (higher = more potent)
TGCTGCAGTAGAATGACGCGGC	-0.159
TTTCTCGTCGTAGTCCACCAGG	-0.901
TTATAGTCCACATATTCCTGGA	0.144
TTGAACAGTGAGTTGAAGTTGC	0.599
AACTTGTCTTGCTCTACCCAGG	-0.858
TTTGATTACATGGCTGACCACC	-0.613
TGTGATGATGTCTTCGGTCTTG	0.215

Target: HS3ST2
Test: as above
Details: shRNA

Sequence	sensor-assay potency score (higher = more potent)
TTATTTCACATGGACAAGCATG	-1.23
TTCTTGGAGAGTGTCTGCGTGT	-0.361
TTGATTTGCCCAAGCATCGAGG	-0.341
TAACACAGGTAAGTGCAGGAGA	-0.326
ATAATATCTATCATCATTGGAA	-0.218
TTGCTTGAACAGACTGATGAAA	-0.965
TCTTGAGTGACAAAGTAGCTGG	-0.586
TTGAGTGACAAAGTAGCTGGGC	0.674
TAACAGCAGAATTATGTGCTTT	-0.0537
TTGTCCGTGATGAATCTCTTAA	-1.07
ATCGCTTATAATATCTATCATC	-1.47

Target: HS3ST4
Test: as above
Details: shRNA

Sequence	sensor-assay potency score (higher = more potent)
TTTACTAGAACAATTCCTGGTT	0.821
TTTGTCACAAAGTAACTTGGAG	-0.0205
TTTGAGGCCTAGAAAATCCTGT	0.0519
TTCTTTGACAGTGTCTGCGTGT	0.364
TTTTACTAGAACAATTCCTGGT	0.147
TTGTCACAAAGTAACTTGGAGT	-0.395
TTCTGTACCACTCCAACCCCTT	-0.516
TTTGTTGAAATAGAAATGCTTC	-0.152
TGAGCCGTGATCATCTCGCTGG	-0.131
TAAAACATCAAGTTGAAGGGTT	0.47
TTTCTTTGACAGTGTCTGCGTG	-0.405
TTGACAACTATTTATCCTCTGT	0.841

Target: HS6ST1
Test: as above
Details: shRNA

Sequence	sensor-assay potency score (higher = more potent)
TTGAGCTCCTCGATGCGCCGGA	0.162
TTTTTTTGTATGAATAACCAAA	-1.12
TTGGTGAGGGACACACTCCCGG	-0.875
TAGCAGGTGCACTTCTTCTGGC	-0.598
TAGTAGAACTTCCTGGGCGTGC	-0.463
TTGAGGTTGAACGTCCGCTCGA	-0.171
TAGTGTGATGCATCCACCCAGG	-0.887
TTGAACGTCCGCTCGAACAGGT	-0.0201
TGATGTAGTAGAACTTCCTGGG	0.812
TACTTCTTCTCGTAGTGGGGGT	-0.105
